High-throughput results deposited in PubChem by National Center for Advancing Translational Sciences (NCATS).
A selection: hits, their analogues and other compounds. The true share with any hit is near 6.6%.
HT1080 IDH1KD tx: toxicity to HT-1080 IDH1 knockdown cells (counter line); actives 2% (n = 360,000); HT-1080 IDH1 knockdown viability, ATP luminescence, 48 h; Potency, µM (doses to about 46.1 µM), without a hit: at the highest dose activity, negative = toxicity, hits mostly cytotoxic;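 note: 0% = DMSO wells and -100% = cell-free medium wells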
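IDH1KD HT-1080 cells, 750/well, RPMI + 5% FBS; compound pinned after 2 h settling; 48 h, 37 °C; CellTiter-Glo luminescence; % activity normalised to DMSO and no-cell wells; curves fitted, classed by r2 and efficacy.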
KB-3-1 cytotox: KB-3-1 parental cell cytotoxicity; actives 1.4% (n = 400,000); Potency, µM (series often up to 46.1 µM), actives largely listed as cytotoxic; KB-3-1 viability, CellTiter-Glo ATP luminescence, 72 h; note: % is set by controls: 0 for no effect and ±100 for the full control effect; nearly all actives have a fitted effect of over 60% in size
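Luminescent ATP read-out (CellTiter-Glo) measures survival of drug-naive KB-3-1 cells after 72 h compound exposure at 37 °C. Titration series was screened from lowest to highest concentration, with DMSO vehicle plates as background controls.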
HepG2 viability: counter-screen for TGF-b inhibitors: cytotoxicity in HepG2 cells | HepG2 CAGA-GFP viability, ATP luminescence, 18 h | Potency, µM (series often up to 46.1 µM), for inactives: at the top dose activity change, negative = cytotoxicity, actives largely listed as cytotoxic | actives 0.76% (n = 410,000)
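CellTiter-Glo luminescence gave cytotoxicity after 18 hours at 37 degrees C. The cells were HepG2 CAGA-GFP in 1% FBS DMEM, stimulated with 500 pg/mL TGF-beta after compound addition. %Activity was normalised to no-cell wells (complete cell-killing) and DMSO (no toxicity), and curves were fitted and classified.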
KB-V1 MDR tox: KB-V1 MDR subline cytotoxicity; KB-V1 MDR cells viability, CellTiter-Glo, 72 h; Potency, µM (doses to about 46.1 µM), most hits filed as cytotoxic; actives 3.4% (n = 400,000); note: % is set by controls: 0 for no effect and ±100 for the full control effect; nearly all actives have a fitted effect of over 60% in size
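Following 72 h at 37 degrees C with compound, KB-V1 cell viability was read by CellTiter-Glo luminescence, medium being phenol-red-free DMEM plus 10% FBS; concentration-response parameters came from normalized, curve-fitted qHTS data.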
HT1080NT lethal: kills 2HG-producing HT-1080-NT fibrosarcoma cells; HT-1080-NT fibrosarcoma viability, CellTiter-Glo ATP luminescence, 48 h; Potency, µM (highest dose often 46.1 µM), for inactives: at the highest dose activity, negative = less viability, most hits filed as cytotoxic; actives 1.6% (n = 360,000);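 note: NT is the 2HG producing partner of a matched IDH1 knockdown line; 0% = DMSO-treated cells and -100% = media-only wells without cells; nearly all actives have a fitted effect of over 55% in size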
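HT-1080-NT; 750 cells/well; 5% FBS RPMI; 48 h compound, 37 degrees C; CellTiter-Glo luminescence; curve fitting and curve-class assignment.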
TGFb inhibitor: TGF-b pathway inhibition. HepG2 CAGA-GFP TGF-b/SMAD3 reporter, GFP fluorescence, 18 h; TGF-beta stimulated, 500 pg/mL final. Potency, µM (series often up to 46.1 µM), without a hit: top-dose activity, negative = inhibition, usual class: inhibitors. actives 1.2% (n = 410,000); note: % is set by controls: 0 for no effect and ±100 for the full control effect; nearly all actives have a fitted effect of over 65% in size
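Cell-based qHTS in HEPG2 carrying a CAGA-GFP Smad reporter; compounds added before 500 pg/mL final TGF-beta, 18 h incubation at 37 degrees C, GFP fluorescence quantified per cell by imaging cytometry.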
Active calls of the source: *; i = inactive; ? = inconclusive; · = not tested or not shown; ! = not active in a repeat. Calls come from the whole dose curve; as a rule, active = well fitted curve in the direction sought with a large enough effect; inconclusive = small, poorly fitted or top-dose-only effect, or another doubt; inactive = no such curve, though single readings can be large; an effect the other way counts as inactive or inconclusive. Potency is the fitted concentration of half-maximal effect.

SMILES | HT1080 IDH1KD tx | KB-3-1 cytotox | HepG2 viability | KB-V1 MDR tox | HT1080NT lethal | TGFb inhibitor
COc1ccc(N2CCN(CC(=O)c3ccccc3)CC2)cc1 | 18% | i | -2% | i | 1% | 0%
Cc1c(C(=O)NCCN(C)C)oc2c1-c1nn(Cc3cccc(Cl)c3)cc1CC2 | · | · | -57% | · | · | -41%
COc1cccc(-c2cc(NC=O)c3ncc(-c4ccc(OC)c(OC)c4)n3c2)c1 | 6.5µM* | 13µM* | -27% | 15µM* | 2.9µM* | ?
Cc1ccc(C(=O)CC(SCC(=O)O)c2ccc([N+](=O)[O-])cc2)cc1 (centres undefined) | -17% | i | -57% | i | -2% | ?
Cc1ccc(NC(=S)Nc2ccc(Cl)c(Cl)c2)c(OC(F)F)c1 | 5% | ? | -31% | 18µM* | -2% | ?
O=C1NC[C@@H](Cc2cccc3ccccc23)N(CCc2cc(C(F)(F)F)cc(C(F)(F)F)c2)C1=O | 7% | i | -119% | i | 7% | 13µM*
CCCN(CCC)CCCNC(=O)c1ccc2c(Cl)c3c(nc2c1)CCC3 | 21µM* | i | -38% | i | ? | -26%
COC(=O)[C@H]1C[C@@]2(O)CN(S(=O)(=O)c3ccc(C)cc3)C[C@@]2(OC(=O)NCc2ccccc2)C[C@H]1C(=O)OC | 4% | ? | 3% | ? | 11% | 6%
COc1ccc(/C=C/C(=O)Nc2ccc3nc4n(c(=O)c3c2)CCCC4)cc1OC | ? | i | -2% | i | ? | 9%
COc1ccc(OC)c(C2CC(=O)c3c([nH]c(C(=O)OCC4CCCO4)c3C)C2)c1 (centres undefined) | -15% | 9.2µM* | -8% | ? | -11% | -2%
Cc1ccc(NC(=O)CCNC(=O)c2ccccc2Cl)cc1S(=O)(=O)N(C)C | 9% | i | -1% | i | 6% | -19%
CCCOC(=O)c1cccc(Nc2nc(-c3cccnc3)nc3ccccc23)c1 | ? | ? | 16µM* | ? | 26µM* | 18µM*
COc1cccc(C(=O)Nc2nc(-c3nnn(-c4ccccc4C(F)(F)F)c3C)ns2)c1 | · | ? | -54% | i | · | 13µM*
O=C(N/N=C/c1ccc(Cl)cc1)c1cc(-c2cccnc2)nc2ccccc12 | ? | 9.2µM* | 2% | 9.2µM* | ? | -31%
COc1ccc(CCNC(=O)CCSCc2ccccc2Cl)cc1OC | · | i | -2% | ? | · | -7%
CC(=O)c1ccc(NC(=O)c2ccc(COc3ccccc3[N+](=O)[O-])o2)cc1 | 2% | ? | -11% | 10µM* | -8% | ?
CCn1c(SCC(=O)N2CCCc3ccccc32)nc2ccccc2c1=O | -17% | i | -16% | 10µM* | -8% | -1%
O=S(=O)(c1ccc(N2CC=C(c3ccccc3)CC2)nc1)N1CCCC1 | ? | ? | -6% | 8.2µM* | ? | -16%
COc1ccc(/C=C2\CN(Cc3ccccc3)C/C(=C\c3ccc(OC)c(O)c3)C2=O)cc1O | 2.3µM* | 5.2µM* | -64% | i | ? | 5µM*
Cc1ccc(NC(=O)c2nc[nH]c2C(=O)N[C@@H](C)c2ccccc2)cc1 | -10% | ? | -18% | ? | -27% | ?
Cc1ccc(N(C)S(=O)(=O)c2ccc(-c3cnc(C4CC4)o3)cc2)cc1 | ? | 3.3µM*! | -5% | 2.9µM*! | ? | 6.3µM*
CSc1nc2ccc(NC(=O)c3ccccn3)cc2s1 | 12µM* | i | -25% | ? | 15µM* | -20%
CCOC(=O)C1(C(=O)OCC)NC(=O)CC1C(C)C (centres undefined) | 3% | i | -3% | i | -1% | 16%
O=C(CC(c1ccccc1)c1ccccc1)Nc1ccc(Cl)cn1 | 15µM* | ? | 4% | ? | ? | 8%
CCOc1ccc(-c2nnc(SCC(=O)NCc3ccc(Cl)cc3)o2)cc1 | · | i | -6% | i | · | -4%
SMILES | HT1080 IDH1KD tx | KB-3-1 cytotox | HepG2 viability | KB-V1 MDR tox | HT1080NT lethal | TGFb inhibitor
CCOc1cc(/C=N/O)ccc1OCC(=O)Nc1cccc(C)c1 | 25% | i | -25% | 13µM* | 10% | -9%
c1ccc(N/N=C(\Cc2nc3ccccc3[nH]2)c2ccccc2)cc1 | -23% | i | -8% | i | -4% | -46%
CS(=O)(=O)N(CC(=O)NCCc1ccccc1)C1CCCCC1 | 11% | i | -23% | 23µM* | 19% | -2%
O=C(O)CSc1ncnc2nc[nH]c12 | -11% | i | -3% | i | 0% | 0%
Cc1cccc(Cn2c(=O)n(CCc3ccccc3)c(=O)c3c(C)c(C)sc32)c1 | · | i | 0% | i | · | 22%
Cc1ccc(-c2csc3ncnc(Sc4nnnn4-c4ccccc4)c23)cc1 | · | ? | -97% | ? | · | 6.3µM*
COc1ccc(S(=O)(=O)N2CCN(C(=O)CSC(=S)N3CCCC3)CC2)cc1 | -7% | i | 16µM* | i | 1% | ?
CN(C)S(=O)(=O)c1cccc(NC(=O)CSc2nc3c(cc2C#N)C(=O)CC(C)(C)C3)c1 | ? | 21µM* | -20% | 16µM* | ? | ?
CCCCC[C@@H](C)N1C[C@@H](COCc2ccccc2)Oc2cc(N3CC[C@@H](O)C3)ccc2S1(=O)=O | ? | ? | · | i | ? | ·
COC(=O)c1cnc(SCc2ccc(Cl)cc2)n1C | -1% | i | -4% | i | -2% | 7%
